A selection: hits, their analogues and other compounds. The true share with any hit is near 1.6%.
KCNQ2 inh: rat KCNQ2 potassium channel inhibitors, primary screen, cell-based, CHO-K1, FluxOR thallium flux, B-score; Potassium voltage-gated channel subfamily KQT member 2 (Rattus norvegicus), O88943; 20 min; stronger effect = lower value; B-score at 10 µM; 310,000 compounds, 1.1% hits;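 active means fluorescence ratio B-score at most minus 3 library SDs, with starting brightness B-score within 2 library SDs, cut at about -5.5 in these data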
Target sequence (O88943 whole entry, looked up): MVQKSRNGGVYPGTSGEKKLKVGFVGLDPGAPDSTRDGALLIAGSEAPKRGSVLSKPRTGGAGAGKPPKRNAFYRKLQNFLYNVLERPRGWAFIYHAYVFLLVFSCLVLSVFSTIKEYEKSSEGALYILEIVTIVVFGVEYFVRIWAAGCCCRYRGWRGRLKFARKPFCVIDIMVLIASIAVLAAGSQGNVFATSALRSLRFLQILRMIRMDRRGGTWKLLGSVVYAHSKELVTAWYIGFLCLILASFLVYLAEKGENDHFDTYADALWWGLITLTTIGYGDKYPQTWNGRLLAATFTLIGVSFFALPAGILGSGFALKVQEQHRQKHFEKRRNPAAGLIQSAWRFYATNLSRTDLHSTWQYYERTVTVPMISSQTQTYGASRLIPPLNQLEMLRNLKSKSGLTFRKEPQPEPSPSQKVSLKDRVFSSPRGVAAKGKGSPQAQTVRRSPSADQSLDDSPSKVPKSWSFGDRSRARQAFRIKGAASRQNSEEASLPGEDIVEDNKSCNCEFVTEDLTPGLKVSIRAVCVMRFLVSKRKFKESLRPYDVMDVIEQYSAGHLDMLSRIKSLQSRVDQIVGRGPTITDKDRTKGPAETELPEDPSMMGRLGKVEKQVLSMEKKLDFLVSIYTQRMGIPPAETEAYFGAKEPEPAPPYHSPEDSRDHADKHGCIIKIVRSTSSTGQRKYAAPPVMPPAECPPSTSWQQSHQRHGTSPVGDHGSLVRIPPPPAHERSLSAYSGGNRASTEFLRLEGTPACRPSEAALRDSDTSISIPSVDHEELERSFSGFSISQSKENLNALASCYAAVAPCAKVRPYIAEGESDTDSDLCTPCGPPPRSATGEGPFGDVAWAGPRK
KCNQ2 pot: potentiators of rat KCNQ2 potassium channel. Potassium voltage-gated channel subfamily KQT member 2 (Rattus norvegicus), O88943. CHO-K1 KCNQ2, FluxOR thallium flux fluorescence; stronger effect = higher value. B-score at 10 µM. 310,000 compounds, 0.54% hits;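 active means fluorescence ratio B-score at least 3 SD of library B-scores, with initial fluorescence B-score within 3 of them, cut at about 5.3 in these data; same plate scores as AID 2156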;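 further: B-score of peak minus minimum over baseline fluorescence ratio after K+ and Tl+ stimulus; positive B-score means potentiation of KCNQ2 with more thallium influx and brighter signal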
A number is an active result; n = inactive; x = not tested or not shown.

SMILES	KCNQ2 inh	KCNQ2 pot
Cc1ccc(C(=O)N/N=C(/CC(=O)c2cccs2)C(F)(F)F)cc1	n	13
Cc1cc(/C=N/n2cnnc2)c(C)n1-c1ccc(OCc2ccc(Cl)cc2Cl)cc1	n	x
O=C(O)c1cccc([N+](=O)[O-])c1C(=O)Nc1ccc2ccccc2c1	n	x
O=C(NCc1ccco1)c1ccc(-c2ccc(Cl)cc2)o1	n	x
CN(C)CCCNS(=O)(=O)c1ccc(N2CCC(c3ccc(Cl)cc3)=N2)cc1	-5.9	n
Cc1ccc(NCc2ccccc2OCc2ccccc2F)cc1	n	x
CC1CN(c2ccc([N+](=O)[O-])c(NCCOc3ccccc3)c2)CC(C)N1 (stereo not drawn)	n	x
CCN(C(=O)c1cc2c(=O)[nH]c3ccc(C)cc3c2s1)c1ccccc1F	n	12.9
O=C(NC(Cc1ccccc1)C(=O)N1CCCCCC1)c1ccccc1 (stereo not drawn)	n	x
Cc1nn(C)c(C)c1/C=C/C(=O)c1ccc(Cl)cc1Cl	n	n
Cc1ccccc1NC(=O)c1ccc2c(O)c(S(=O)(=O)c3ccccc3)c(=O)[nH]c2c1	n	n
CCc1ccc(-c2cn3c(n2)SCC3)cc1	n	x
COc1ccc(/C(N)=N/OC(=O)CSc2ccccc2)cc1OC	-6	n
O=C(NCCN1CCCC1=O)C1CCC(=O)N(CCc2cccc(F)c2)C1 (stereo not drawn)	n	n
CCOc1ccc(C(=O)NC(=S)NCc2cccnc2)cc1[N+](=O)[O-]	n	n
CCn1c(CC(=O)Nc2ccc(C)cc2)n[nH]c1=S	n	n
O=C(Cc1cccs1)N1CCN(c2ccc([N+](=O)[O-])cc2)CC1	-5.55	n
Cc1cc(C)n(CCCNC(=O)c2ccc(C)c(S(=O)(=O)N3CCOCC3)c2)n1	n	n
CCCCCCN1CC(=O)N2Cc3[nH]c4ccccc4c3C[C@H]2C1=O	-6.9	n
COc1ccc(CCN=C(N)C(C)c2ccccc2)cc1OC (stereo not drawn)	n	n
CC(C)c1nnc(NC(=O)c2cccc(NC(=O)C(F)(F)F)c2)s1	-5.93	n
CC[C@H](C)[C@@H](CNC)NC[C@@H](Cc1ccc(O)cc1)NCC(C)(C)C	n	n
CCn1nc(C)c(C(=O)Nc2cc(Oc3cc(C)cc(C)c3)cc([N+](=O)[O-])c2)c1C	-5.57	n
CCN(CC)C(=O)c1cc2c(=O)n3ccccc3nc2s1	n	n
O=C(NCCc1ccc(Cl)cc1)c1cc(-c2ccccn2)nc2ccccc12	-6.53	n
SMILES	KCNQ2 inh	KCNQ2 pot
COc1ccc(CNc2ncc(-c3ccc(F)cc3)n2C)c2ccccc12	-6.23	n
O=C(c1ccc(Cl)cc1)C1CCN(CC(=O)N2CCCCC2)CC1	n	x
Cc1cc(=O)oc2cc3oc(=O)cc(C)c3cc12	n	n
COc1cccc(C2C(=O)N(C3CCCCC3)CC(=O)N2Cc2ccc(F)cc2)c1 (stereo not drawn)	-7	n
Cc1nc(N2CCC(C)CC2)c2oc3ccccc3c2n1	n	x
CCCN(CCC)c1nc(-c2ccccn2)nc2ccccc12	n	x
COc1ccccc1CN1CC(C(=O)NC2CCOCC2)CCC1=O (stereo not drawn)	n	x
Cc1c(CCC(=O)N[C@@H](CC(C)C)C(=O)O)c(=O)oc2cc3oc4c(c3cc12)CCCC4	n	n
Oc1c(Br)cc(Br)cc1C=Nc1ccc2c(c1)OCCO2	n	n
COc1cc(-c2nc(-c3ccccc3)c(-c3cccs3)[nH]2)cc(OC)c1OC	n	x
COc1ccc(NC(=O)c2cccc(N3C(=O)C4C5C=CC(C5)C4C3=O)c2)cc1Cl (stereo not drawn)	n	n
O=[N+]([O-])c1ccc(/C=N/Nc2nc(N3CCCCC3)nc(N3CCCCC3)n2)cc1	n	x
CCc1ccc2c(CN3CCc4ccccc43)cc(=O)oc2c1	-5.6	n
COc1ccc(/C=C/C(=O)N(CC(C)C)CC(C)C)cc1Br	-5.9	n
O=C(NCCc1ccc(Cl)cc1)c1cc(-c2ccncc2)nc2ccccc12	n	x
CCn1nc(C)c(NC(=O)CC23CC4CC(CC(C4)C2)C3)c1C	n	21
O=C(NCCO)C1COc2ccccc2O1 (stereo not drawn)	n	n
CC(C)=CCCC(C)CN1CCC(N2CCC(C(=O)NC(C)C)CC2)CC1 (stereo not drawn)	n	n
Cc1ccc(NC(=S)N(C)Cc2cn(C)c3ccccc23)cc1	n	x
CN(C(=O)CSc1nnc(-c2ccncc2)n1Cc1ccccc1)C1CCS(=O)(=O)C1 (stereo not drawn)	n	n
O=C(O)c1ccc(S(=O)(=O)/N=C2\C=C(Nc3ccccc3F)C(=O)c3ccccc32)cc1	n	n
O=C(NNC(=O)c1cc(-c2ccccc2)n(-c2ccccc2)n1)c1cccc([N+](=O)[O-])c1	n	x
O=C(CCN1CCC(c2ccccc2)C1)c1ccccc1 (stereo not drawn)	n	x
CC(C)CC(COCc1ccc(F)cc1)N1CCN(C(=O)c2cccc(C(F)(F)F)c2)CCC1=O (stereo not drawn)	-6.1	n
N#CC(C(=O)NC1CC1)c1nc2ccccc2nc1N1CCCC1 (stereo not drawn)	n	x
SMILES	KCNQ2 inh	KCNQ2 pot
O=C(OCC#CCSc1nnc(-c2cccc3ccccc23)o1)c1cccs1	-5.8	n
O=C(NCc1csc(-c2ccccc2)n1)c1cc(F)cc2c1OCOC2	-6.1	n
C(=N\N(c1ccccc1)c1ccccc1)/c1ccccn1	-6.2	n
Cc1nn(C)c2nc(-c3cccs3)cc(C(F)(F)F)c12	n	x
CCN(Cc1ccccc1)C(=O)CS(=O)(=O)c1ccccc1	n	n
Cc1onc(-c2ccccc2Cl)c1C(=O)Nc1ccc(Br)cc1	n	x
O=C(CN1C(=O)/C(=C/c2ccc(F)cc2)SC1=S)NC1CCS(=O)(=O)C1 (stereo not drawn)	n	x
NC(=NCCc1c[nH]c2ccccc12)NC(=O)c1ccc(Cl)cc1	-5.69	n
O=C(OCC(=O)C12CC3CC(CC(C3)C1)C2)c1ccc(O)cc1O	n	x
CC(C)CNC(=O)c1oc2ccccc2c1COc1ccccc1	-6.4	n
COc1ccccc1N1CCN(/N=C/c2ccc(Cl)c([N+](=O)[O-])c2)CC1	-6.1	n
c1ccc2c(Nc3nc(N4CCOCC4)c4ccccc4n3)cccc2c1	-6.5	n
O=C(C1=C[C@@H](C2CCCCC2)C[C@@H](OCc2ccc(CO)cc2)O1)N1CCN(Cc2ccccc2)CC1	-6.5	n
CCCNC(=O)Cc1ccsc1	-7.8	n
O=C(NC1CCCCC1)c1ccc(CNc2nc(=S)[nH]c3ccccc23)cc1	n	x
Cc1nn(-c2ccccc2Cl)c(Cl)c1/C=N/Nc1cccc(C(=O)O)c1	n	n
CCOc1ccc(CCNC(=O)C2CC(C)=CCC2C(=O)O)cc1OCC (stereo not drawn)	n	x
COC(=O)C1C(O)=C(C=NCc2ccccc2)C(=O)CC1(C)C (stereo not drawn)	n	x
COc1ccc(C)cc1N(CC(=O)Nc1ccc(S(=O)(=O)N2CCCC2)cc1)S(C)(=O)=O	n	n
CCN=C(NCC)SC1CC(=O)N(c2ccc(OC)cc2)C1=O (stereo not drawn)	n	x
O=C(Cc1ccc(Br)cc1)Nc1ccccc1Cl	n	x
Cc1ccc(O)c(C(=O)c2cnc(/N=C(\N)N(C)C)nc2)c1	n	n
COc1ccc(CCNC(=O)C2CCC(=O)N(CC3CCCCC3)C2)cc1 (stereo not drawn)	n	x
CCCCNC(=O)c1onc(CSc2cc(C)cc(C)c2)c1C(=O)NCCCC	-5.61	n

Assay outcomes as filed in PubChem.
